Giardia kill = kills Giardia lamblia; Giardia lamblia trophozoite viability; actives 0.15% (n = 340,000); activity change, % at 7.66 µM, hits read low; AID 540267; in the data active means activity change below about -80%; inconclusive means between about -30% and that limit;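 further: parasites exposed to compound for two days anaerobically before the ATP read; on the % scale 0 is the no-effect control and ±100 the full control effect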
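Compounds were tested on trophozoites seeded at 100 cells/well and held 48 hrs at 37 deg C anaerobically. An ATP-based luminescent kit measured the remaining live cells.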
Vif-APOBEC3F blk = Vif-A3F binding inhibition. HeLa A3F-eYFP + Vif (tagged APOBEC3F with the HIV-1 protein that degrades it), YFP fluorescence increase. Potency, µM (doses to about 46.1 µM), for the others: top-dose activity, negative = active. actives 0.2% (n = 390,000). AID 602313; further: potency means the concentration at half of the fitted maximal effect; % of control where 0% means no effect; nearly all actives have a fitted effect of over 65% in size
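Fluorescence increase (Ex 488/Em 500-530) after overnight compound treatment at 37 deg C flags inhibition of Vif-driven A3F-eYFP loss in stable HeLa A3F-eYFP/Vif cells seeded overnight beforehand.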
MCF10A rerep = DNA re-replication induction in MCF 10a cells; MCF 10A DNA re-replication, Hoechst nuclear intensity, 48 h; Potency, µM (top dose mostly 46.1 µM), for inactives: at the highest dose activity, positive = re-replication, hits mostly activators; actives 2.9% (n = 350,000); AID 624296; further: potency means the concentration at half of the fitted maximal effect; % of control where 0% means no effect; nearly all actives have a fitted effect of over 50% in size
IL-1B inflam inh = inflammasome signaling inhibition, IL-1 beta readout. actives 4.7% (n = 360,000). THP-1 LPS/ATP IL-1B secretion, AlphaLISA, 16 h; hits give low values. activity change, % at 57.5 µM. AID 743279; in the data active means activity change below about -50%; inconclusive means mostly about -30% to -49%; further: on the % scale 0 is the no-effect control and ±100 the full control effect
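THP-1 cells pretreated 1 hr with compounds (up to 57.5 uM final), then stimulated with LPS (250 ng/mL final) plus ATP (1.25 mM final); secreted IL-1B measured by AlphaLISA after 16 hr, decreased signal indicating inhibition.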
SW480 rereplic = induces DNA re-replication in SW480 colon adenocarcinoma cells; SW480 DNA re-replication, Hoechst DNA content imaging, 48 h; Potency, µM (titrated, usually from 46.1 µM), for the others: at the top dose re-replication activation, usual class: activators; actives 1.8% (n = 340,000); further: potency means the concentration at half of the fitted maximal effect; % of control where 0% means no effect; nearly all actives have a fitted effect of over 55% in size
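250 cells/well; 23 nL cpd via pin tool; 48 hr, 37 C, 5% CO2; Hoechst 40 min; imager read of total nuclear intensity, ex 405/em 500-530 nm.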
Vif-A3G inh = Vif-A3G binding inhibition; AID 602310; Potency, µM (highest dose often 46.1 µM), for inactives: at the highest dose activity, negative = active, actives largely listed as inhibitors; actives 0.076% (n = 410,000); Q9HC16; HeLa A3G-eYFP + Vif (tagged APOBEC3G with the HIV-1 protein that degrades it), YFP fluorescence, overnight; further: potency means the concentration at half of the fitted maximal effect; on the % scale 0 is the no-effect control and ±100 the full control effect; nearly all actives have a fitted effect of over 60% in size
Target sequence (Q9HC16 whole entry, looked up): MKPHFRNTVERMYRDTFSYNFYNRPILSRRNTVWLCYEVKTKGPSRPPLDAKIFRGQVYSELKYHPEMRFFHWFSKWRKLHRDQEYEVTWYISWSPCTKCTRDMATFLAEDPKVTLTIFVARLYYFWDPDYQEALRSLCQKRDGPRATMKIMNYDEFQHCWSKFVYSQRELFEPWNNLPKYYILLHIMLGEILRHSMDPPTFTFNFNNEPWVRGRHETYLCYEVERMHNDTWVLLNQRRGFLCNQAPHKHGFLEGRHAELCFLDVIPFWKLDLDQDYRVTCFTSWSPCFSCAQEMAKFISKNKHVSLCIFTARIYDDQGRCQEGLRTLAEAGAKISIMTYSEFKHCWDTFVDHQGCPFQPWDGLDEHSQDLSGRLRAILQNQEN
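Read-out is eYFP fluorescence (Ex 488/Em 500-530) from Vif-expressing HeLa A3G-eYFP cells; more signal means A3G escaped Vif-mediated degradation. Cells plated overnight, compound pinned in, incubated overnight at 37 deg C.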
An asterisk follows results filed as active; i = inactive; ? = inconclusive; . = not tested or not shown; [ ] = remark or other dose. In the library only some 6.9% were active in any assay of this set; here they are far more common. Unless noted, the call rests on the fitted dose curve; in most records, active means well fitted curve in the direction sought with a large enough effect; inconclusive means small, poorly fitted or top-dose-only effect, or another doubt; inactive means no such curve, though single readings can be large; an effect the other way counts as inactive or inconclusive.

SMILES	Giardia kill	Vif-APOBEC3F blk	MCF10A rerep	IL-1B inflam inh	SW480 rereplic	Vif-A3G inh
CC(=O)c1c(C)oc2c1cc(NS(=O)(=O)c1ccc(Cl)c(C)c1)c1ccccc12	.	-2%	.	.	.	1%
Cc1ccc(-c2nnc(CSc3nnc(COc4ccccc4)n3-c3ccccc3)o2)cc1	-4	4%	12µM*	4	12%	-4%
Cc1cc(NCCN(C)C)n2nc(-c3cccs3)cc2n1	-8	0%	10%	-100*	0%	1%
CCOc1ccc(-c2n[nH]c(C)c2-c2ccccc2OC)c(O)c1	-13	-16%	13µM*	-55*	?	-23%
C=CCNC(=O)C1CC1(c1cccc(C)c1)c1cccc(C)c1 (configuration not stated)	22	8%	4%	.	-20%	-22%
COc1cccc2c1C(=O)c1c(O)c3c(c(O)c1C2=O)C[C@@](O)(C(=O)CO)C[C@@H]3OC1CC(N)C(O)C(C)O1 (some centres not stated)	-11	6%	?	-105*	-10%	-1%
COc1ccc(CNC(=O)c2cccn2-c2nnc(N3CCCCC3)s2)c(OC)c1	.	1%	.	.	.	-1%
Cc1ccc(Cl)cc1N1CCN(C(c2cccnc2)c2nnnn2C2CCCCC2)CC1 (configuration not stated)	9	-3%	5%	-53*	-1%	-1%
Cc1cccc(NC(=O)COc2ccc(-c3nn(C)c(=O)c4ccccc34)cc2)c1	-26	3%	?	-52*	16%	-4%
O=C(Nc1ccc(Cl)cc1)c1csc(-c2ccccc2)n1	-2	-2%	23µM*	29	19%	0%
CCOC(=O)/C(=N\O)C1=NC(C)(C)Cc2ccccc21	3	-12%	17%	-4	23%	-8%
O=C(Nc1ccc(Cc2ccncc2)cc1)C1CCC(N2C(=O)C3C4C=CC(C5CC45)C3C2=O)CC1 (configuration not stated)	7	2%	?	0	14%	-1%
Cn1c(=O)n(-c2ccc(C(C)(C)C#N)cc2)c2c3cc(-c4cnc5ccccc5c4)ccc3ncc21	.	.	.	.	.	5%[92.2 µM]
C[C@@H]1CN([C@H](C)CO)S(=O)(=O)c2ccc(C#CC3CCCC3)cc2O[C@H]1CN(C)C(=O)Cc1ccccc1	.	0%	.	-81*	.	-13%
CNC(=O)COc1ccccc1C(=O)Nc1ccc2c(c1)oc1ccccc12	29	-3%	3%	-69*	13%	-10%
CC1CCN(c2c([N+](=O)[O-])nn(-c3ccc4c(c3)OCCO4)[n+]2[O-])CC1	?	-5%	3%	-13	4%	-1%
CC(NCc1cc(Br)ccc1OCC(=O)NCc1ccccc1)c1ccccc1 (configuration not stated)	-5	-6%	?	-68*	?	0%
CCCCC(=O)NNC(=S)NC(=O)CCC	-3	0%	?	-95*	-1%	2%
COc1cccc(NC(=O)CSc2nnc(NC(=O)NC3CCCCC3)s2)c1	.	0%	.	.	.	0%
COc1ccccc1CN=c1c([N+](=O)[O-])nn(-c2ccc3c(c2)OCCO3)n1O	-90*	7%	7%	-13	-6%	0%
CCOc1ccc(C2=C(C(C)=O)Sc3nnc(C)n3N2C(C)=O)cc1	-14	4%	.	.	.	-6%
COc1ccc([N+](=O)[O-])c(S(=O)(=O)c2ccccc2)n1	-9	-1%	24%	-96*	?	-8%
O=C(Nc1ccc(F)cc1)c1oc2ccccc2c1NC(=O)C1CCCCC1	.	0%	.	.	.	2%
CCN(C(=O)Cn1nc(Cc2ccncc2)c2ccccc2c1=O)c1ccc(OC)cc1	.	-6%	.	.	.	-7%
Fc1ccc(N2CCN(c3nc(-c4ccco4)cc(C(F)(F)F)n3)CC2)cc1	14	7%	?	53	-9%	-4%
SMILES	Giardia kill	Vif-APOBEC3F blk	MCF10A rerep	IL-1B inflam inh	SW480 rereplic	Vif-A3G inh
Nc1cccc2c1C(=O)N(C(=O)/C=C/c1cccc(Br)c1)C2=O	36	?	21µM*	-75*	?	0%
Cc1cc2nn(-c3ccc(Cl)cc3)nc2cc1N	-11	0%	21µM*	15	23µM*	1%
COc1ccc(/C=N/N2CCN(c3ccccc3)CC2)cc1Br	8	0%	-1%	-55*	-17%	-10%
O=C(Nc1nnc(CCc2ccccc2)s1)C1CCN(C(=O)c2ccco2)CC1	-15	.	.	.	.	1%
O=C(c1ccco1)N1CCN(/C=C2\Nc3ccccc3C(=O)N2c2ccc(F)cc2)CC1	13	.	.	.	.	.
COc1ccc(C(=O)c2oc3ccccc3c2NC(=O)COc2ccccc2)cc1	.	-5%	.	.	.	-7%
O=C(COc1ccccc1Cl)Nc1ccc(N2CCCC2)cc1	-5	-17%	?	-12	16µM*	0%
N/C(=N\OC(=O)c1ccc([N+](=O)[O-])cc1Cl)c1ccccn1	-2	-2%	-1%	?	?	-10%
Cc1ccc(S(=O)(=O)N(C)C)cc1NC(=O)COC(=O)c1c(-c2ccccc2)noc1C	2	-12%	3%	-8	?	0%
CCOc1cccc(N2CCN(CCNC(=O)Nc3ccc(C)cc3)CC2)c1C	-19	8%	-4%[9.22 µM]	-68*	-19%	6%
COc1ccc(CN2C(=O)CSCC2=O)cc1OC	2	-1%	0%	4	-32%	1%
O=C(CN(C1CCCCC1)S(=O)(=O)c1ccc(F)cc1)NCC1CCCO1 (configuration not stated)	-84*	3%	?	-106*	1.2µM*	?
COC(=O)[C@H](C)[C@H](CC(C)C)NC(=O)[C@H](C)[C@H](CC(C)C)NC(=O)c1ccccn1	-14	.	.	.	.	0%
CC(=O)Nc1ccc(S(=O)(=O)Nc2nc3ccccc3nc2Nc2ccc3ccccc3c2)cc1	-4	?	?	11	-10%	-14%
CCCCOc1ccccc1NC(=O)Cn1c(-c2nonc2N)nc2ccccc21	-1	-10%	0.79µM*	55	?	?
CCOC(=O)C1CCN(C(=O)COC(=O)C23CC4CC(CC(C4)C2)C3)CC1	-15	2%	0%	0	-26%	-10%
COc1cccc2cc(C(=O)NCc3ccccc3)c(=N)oc12	-3	-24%	?	-105*	-2%	1%
CCOc1ccc(NC(=O)c2c(NC(=O)CNCCN3CCOCC3)sc3c2CCC3)cc1	-13	3%	-7%	-11	7.3µM*	0%
Cc1cc([N+](=O)[O-])ccc1NC(=O)Cc1ccc(F)cc1	4	-19%	1%	-59*	-7%	-1%
